Results taken from PubChem BioAssay (NCI).
Compounds without any hit were thinned out: in the full panel of roughly 83,000, 20% have a hit.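 Single-concentration screen, 48 h exposure, 96-well plates. Endpoint: percent growth. Below 10 = active.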 The source made the active and inactive calls.

Assays:
Test in all cases: NCI-60 one-dose screen, 48 h (100 = growth as untreated, 0 = no growth, -100 = all killed)
Conditions in all cases: 10 µM unless noted
T-47D breast = system: T-47D breast
BT-549 breast = system: BT-549 breast
MDA-MB-435 melanoma = system: MDA-MB-435 melanoma
SW-620 colon = system: SW-620 colon
MCF7 breast = system: MCF7 breast
HCC-2998 colon = system: HCC-2998 colon
KM12 colon = system: KM12 colon
HCT-116 colon = system: HCT-116 colon

Measured: growth

COc1ccc(OC)c(/C=C/C(=O)N/N=C/c2ccccc2)c1
inactive: T-47D breast 39.7% | BT-549 breast 60.8% | SW-620 colon 28.7% | MCF7 breast 17.3% | HCC-2998 colon 66.4% | KM12 colon 31%
active: MDA-MB-435 melanoma -7.51%

CN1CCN(Cc2ccc(NC(=O)c3ccc(C(C)(C)C)c(C#Cc4cnc5cccnn45)c3)cc2C(F)(F)F)CC1
inactive: T-47D breast 26.6% | BT-549 breast 88.5%
active: MDA-MB-435 melanoma -88.5% | MCF7 breast -74.3% | HCT-116 colon -70.8% | HCC-2998 colon -81.6% | KM12 colon -80.8%

Cc1ccc(-c2nc3c(c(-c4ccccc4)nn3-c3ccccc3)c(-c3ccc(O)cc3)c2C#N)cc1
inactive: T-47D breast 61.2% | BT-549 breast 76.8% | MDA-MB-435 melanoma 64.5% | SW-620 colon 62.8% | MCF7 breast 26.4% | HCC-2998 colon 95.3% | KM12 colon 55.9%

Cc1ccc(/C=N\NC(=O)c2[nH]c3ccc(F)cc3c2-c2ccccc2)cc1
active: MDA-MB-435 melanoma -13.8% | HCC-2998 colon -24.8% | KM12 colon -0.0461%
inactive: T-47D breast 75.4% | BT-549 breast 36.8% | SW-620 colon 25.7% | MCF7 breast 15.3%

O=C(CSc1nccc(Nc2ccc(S(=O)(=O)Nc3nccs3)cc2)n1)c1ccc(C(F)(F)F)cc1
inactive: T-47D breast 82.1% | BT-549 breast 88.2% | MDA-MB-435 melanoma 99% | SW-620 colon 102% | MCF7 breast 94.2% | HCC-2998 colon 112% | KM12 colon 106%

Fc1cc(-c2nnc3sc(-c4ccc(Cl)cc4Cl)nn23)c(Cl)cc1Cl
inactive: T-47D breast 68.4% | BT-549 breast 79.4% | MDA-MB-435 melanoma 94.3% | MCF7 breast 83.7% | HCT-116 colon 45.9% | HCC-2998 colon 93% | KM12 colon 96%

CCOC(=O)c1cn2ncnc(Oc3ccc(NC(=O)NCCN4CCN(C)CC4)c(Cl)c3)c2c1C
inactive: T-47D breast 25.5% | BT-549 breast 77.8% | MDA-MB-435 melanoma 40.7% | SW-620 colon 69% | MCF7 breast 65.5% | HCC-2998 colon 89.2% | KM12 colon 91.4%

OC(COc1ccccc1Cl)CN1CCN(c2cccc(Cl)c2)CC1 (centres undefined)
inactive: T-47D breast 109% | BT-549 breast 95.5% | MDA-MB-435 melanoma 109% | SW-620 colon 110% | MCF7 breast 93.8% | HCC-2998 colon 114% | KM12 colon 104%

O=C(Oc1cccc2ccccc12)Oc1cccc2ccccc12
inactive: T-47D breast 95.1% | BT-549 breast 98.9% | MDA-MB-435 melanoma 115% | MCF7 breast 107% | HCT-116 colon 107% | HCC-2998 colon 105% | KM12 colon 97.3%

CCCCCCCNC(=O)CCCNc1ncnc2c1ncn2-c1cccc(C(C)O)c1 (centres undefined)
inactive: T-47D breast 74.1% | BT-549 breast 93.5% | MDA-MB-435 melanoma 97.5% | SW-620 colon 101% | MCF7 breast 86.6% | HCC-2998 colon 103% | KM12 colon 95.6%

COC(=O)[C@H](C)NC(=O)NC(=O)NC(=O)CI
active: SW-620 colon -33.4%
inactive: T-47D breast 44.6% | BT-549 breast 84.3% | MDA-MB-435 melanoma 63% | MCF7 breast 17.7% | HCC-2998 colon 94.6% | KM12 colon 98.5%

O=C(Nc1c2ccccc2nc2ccccc12)c1ccccc1CN1C(=O)c2ccccc2C1=O
inactive: T-47D breast 33.4% | BT-549 breast 76.2% | MDA-MB-435 melanoma 30.3% | SW-620 colon 15.5% | MCF7 breast 10.3% | HCC-2998 colon 41.4% | KM12 colon 26%

OC(c1ccccc1)C(NC(Cc1ccccc1)c1ccccc1)c1ccccc1 (centres undefined)
inactive: T-47D breast 73.6% | BT-549 breast 91.4% | MDA-MB-435 melanoma 97.9% | SW-620 colon 90% | MCF7 breast 104% | HCC-2998 colon 96.1% | KM12 colon 89.1%

COc1cc(CCCO)c(OC)c(OC)c1OC
inactive: T-47D breast 99.4% | BT-549 breast 107% | MDA-MB-435 melanoma 102% | SW-620 colon 105% | MCF7 breast 104% | HCC-2998 colon 103% | KM12 colon 105%

Cc1cc2nc3cc(C)c(N)cc3[n+](-c3ccccc3)c2cc1N
inactive: T-47D breast 14% | BT-549 breast 18.5% | MDA-MB-435 melanoma 67.2% | SW-620 colon 72.9% | MCF7 breast 32.7% | HCC-2998 colon 56.6% | KM12 colon 28%

COc1ccc(/C=C/c2c(C(=O)/C=C/c3ccc(Cl)cc3)c(C)nc3ccccc23)cc1
active: MDA-MB-435 melanoma 2.02% | SW-620 colon -17% | HCC-2998 colon -48.6%
inactive: T-47D breast 23.2% | BT-549 breast 54.5% | MCF7 breast 26.2% | KM12 colon 30.2%

N#Cc1cccc(NC(=O)c2cc(-c3ccc(F)cc3F)ccc2O)c1
inactive: T-47D breast 16.1% | SW-620 colon 18.8% | HCC-2998 colon 26.5%
active: BT-549 breast 5.92% | MDA-MB-435 melanoma 8.27% | MCF7 breast 3.66% | KM12 colon 7.89%

O=c1cc(SCc2ccccc2)nc[nH]1
inactive: T-47D breast 114% | BT-549 breast 103% | MDA-MB-435 melanoma 106% | SW-620 colon 107% | MCF7 breast 101% | HCC-2998 colon 112% | KM12 colon 94.8%

CC/C=C\C[C@@H](O)C/C=C1/C(=O)C=C[C@H]1C/C=C\CCCC(=O)OC
active: BT-549 breast -6.09% | MDA-MB-435 melanoma 1.93% | MCF7 breast 9.31% | HCT-116 colon -47.1% | HCC-2998 colon -88.1% | KM12 colon -58.2%
inactive: T-47D breast 15.6%

COc1cccc2nc3n(c12)C(c1c(F)cccc1F)SC3 (centres undefined)
inactive: T-47D breast 104% | BT-549 breast 108% | MDA-MB-435 melanoma 106% | SW-620 colon 106% | MCF7 breast 104% | HCC-2998 colon 99.9% | KM12 colon 100%

COc1ccc(CN2c3ccccc3CCc3ccccc32)cc1F
inactive: T-47D breast 47.1% | BT-549 breast 54% | MCF7 breast 20.4% | HCC-2998 colon 30.7% | KM12 colon 16.5%
active: MDA-MB-435 melanoma -49.4% | HCT-116 colon 2.32%

COc1cc(Nc2cn[nH]c2-c2ccc(Cl)cc2)cc(OC)c1OC
active: MDA-MB-435 melanoma -37.1% | HCC-2998 colon -28.5%
inactive: T-47D breast 23.4% | BT-549 breast 46.5% | MCF7 breast 20.7% | HCT-116 colon 20.7% | KM12 colon 20.2%

CCCCCCCCCCCCCCCCCCOc1ccc(CC(=O)OCC[N+]2(C)CCCCC2)cc1
inactive: T-47D breast 92.6% | BT-549 breast 112% | SW-620 colon 96.2% | MCF7 breast 91% | HCT-116 colon 57.7% | HCC-2998 colon 97.4% | KM12 colon 101%

COc1ccc(-c2nn(C(=O)c3cc(OC)c(OC)c(OC)c3)c3cc(N)ccc23)cc1
active: MDA-MB-435 melanoma 5.29% | MCF7 breast 6.74% | HCT-116 colon 5.15%
inactive: T-47D breast 59.9% | BT-549 breast 21.5% | HCC-2998 colon 25.1% | KM12 colon 12.4%

CCN(CC)CCCNc1nc2ccccc2c2c(=O)c3cc(Cl)ccc3sc12
active: MDA-MB-435 melanoma -4.23%
inactive: T-47D breast 61.3% | BT-549 breast 91.2% | MCF7 breast 44.4% | HCT-116 colon 20.2% | HCC-2998 colon 26.5% | KM12 colon 27%

NC(=O)Nc1ccc2ncnc(Nc3ccc(Cl)cc3)c2c1
inactive: T-47D breast 61.6% | BT-549 breast 92.4% | MDA-MB-435 melanoma 97.8% | MCF7 breast 86.5% | HCT-116 colon 96.4% | HCC-2998 colon 97.9% | KM12 colon 98.5%

CC(C)C(=O)Nc1ccc(-c2nc(-c3cccc(OCCN4CCOCC4)c3)c(-c3ccnc(Br)c3)[nH]2)cc1
inactive: T-47D breast 39% | BT-549 breast 56.4% | SW-620 colon 50.4% | MCF7 breast 15.9% | HCT-116 colon 44.5% | HCC-2998 colon 66.2% | KM12 colon 33.7%

Cc1nc(NC(=O)COc2ccc(/C=C3\Cc4ccc(Cl)cc4C3=O)cc2)sc1C
inactive: T-47D breast 109% | BT-549 breast 328% | MDA-MB-435 melanoma 96.8% | MCF7 breast 88.6% | HCT-116 colon 109% | HCC-2998 colon 90.9% | KM12 colon 119%

COc1ccc([C@H]2c3cc(OC)c(OC)cc3C=C(C=O)C2CO)cc1OC (some centres undefined)
active: MDA-MB-435 melanoma -24%
inactive: T-47D breast 45.2% | BT-549 breast 58.6% | MCF7 breast 18.5% | HCT-116 colon 23.8% | HCC-2998 colon 58.4% | KM12 colon 21%

O=C(/C=C/c1sc(Cl)nc1Cl)c1ccccc1
inactive: T-47D breast 98.3% | BT-549 breast 107% | MDA-MB-435 melanoma 99.4% | MCF7 breast 32.8% | HCT-116 colon 34% | HCC-2998 colon 49.3% | KM12 colon 85.7%

CCc1cccc2c1S/C(=C/c1ccc(OC)cc1)C2=O
inactive: T-47D breast 53.9% | BT-549 breast 55.5% | SW-620 colon 30% | MCF7 breast 22.3% | HCT-116 colon 34.3% | HCC-2998 colon 77.7% | KM12 colon 28.6%

Cc1ccc(-c2nc(SCC(=O)Nc3nc(-c4ccc(Cl)cc4)cs3)[nH]c(=O)c2C#N)cc1
inactive: T-47D breast 87.2% | BT-549 breast 83.6% | MDA-MB-435 melanoma 107% | MCF7 breast 97.7% | HCC-2998 colon 109% | KM12 colon 96.1%

COc1ccc(C(=O)C(C)C)c2ccccc12
inactive: T-47D breast 92.2% | BT-549 breast 113% | MDA-MB-435 melanoma 97.9% | MCF7 breast 107% | HCT-116 colon 101% | HCC-2998 colon 107% | KM12 colon 101%

O=S(=O)(NCCCNc1cc(-c2c(-c3cccc(O)c3)nc3sccn23)ccn1)c1cccc2ccccc12
active: T-47D breast 8.57%
inactive: BT-549 breast 25.5% | MDA-MB-435 melanoma 35.6% | MCF7 breast 35.4% | HCT-116 colon 33.1% | HCC-2998 colon 59.2% | KM12 colon 34.8%

CCc1cccc2c3c(sc12)C(c1ccc(F)cc1)C(C#N)=C(N)O3 (centres undefined)
inactive: T-47D breast 42.1% | BT-549 breast 19.7% | SW-620 colon 30.3% | MCF7 breast 16.1% | HCT-116 colon 17.7% | HCC-2998 colon 15.4% | KM12 colon 25.1%
